Compound activity as filed in PubChem.
An excerpt weighted towards active compounds, which were near 3.5% of everything screened.
MITF primary – MITF inhibitors, primary screen, biochemical, AlphaScreen, human. AID 1259374, 2018. 650,000 compounds, 0.91% hits. AlphaScreen MITF homodimerization, bead proximity signal. inhibition, % at 2.6 µM; in the data active means inhibition above about 50%;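 further: 0% = vehicle wells with protein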
FBW7 act – FBW7 E3 ligase activators, primary screen, biochemical, AlphaScreen, human; AlphaScreen FBW7–phospho-cyclin E peptide binding, activator screen; F-box/WD repeat-containing protein 7 (Homo sapiens), Q969H0; normalized activity (activation), % at 26.1 µM; 650,000 compounds, 0.13% hits; in the data active means normalized activity above about 1.9%;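 further: purified mutant Fbw7 with reduced substrate affinity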
TEAD-YAP block – TEAD-YAP interaction inhibition, primary screen, TEAD-YAP interaction inhibitor project, luminescence, HEK-TIYL cells | 640,000 compounds, 1.4% hits | AID 1259422, 2018 | TEAD-Gal4/YAP UAS-luciferase luminescence | inhibition, % at 9.12 µM; in the data active means inhibition above about 32%;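 further: 0% = median of test compound wells and 100% = reference inhibitor wells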
GPR151 ag – activators of human GPR151, primary screen, cell-based, PathHunter beta-arrestin, luminescence | PathHunter beta-arrestin GPR151 cells | activation, % at 11.2 µM | 650,000 compounds, 1% hits | AID 1508602, 2020; in the data active means activation above about 4.9%;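 further: 0% = median of compound wells and 100% = cells with positive control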
Target sequence (Q8TDV0 whole entry, looked up): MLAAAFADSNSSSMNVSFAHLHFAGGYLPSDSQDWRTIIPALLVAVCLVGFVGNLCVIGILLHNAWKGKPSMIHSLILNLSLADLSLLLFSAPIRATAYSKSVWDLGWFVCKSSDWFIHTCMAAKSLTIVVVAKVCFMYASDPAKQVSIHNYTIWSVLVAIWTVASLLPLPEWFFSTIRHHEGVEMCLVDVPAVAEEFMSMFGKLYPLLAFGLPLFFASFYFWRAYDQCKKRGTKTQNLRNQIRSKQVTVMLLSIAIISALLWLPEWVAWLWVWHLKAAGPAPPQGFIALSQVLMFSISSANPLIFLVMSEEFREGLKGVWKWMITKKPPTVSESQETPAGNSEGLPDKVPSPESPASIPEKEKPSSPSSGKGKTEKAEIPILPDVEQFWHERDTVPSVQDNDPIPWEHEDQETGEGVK
Active calls of the source: *.

SMILES	MITF primary	FBW7 act	TEAD-YAP block	GPR151 ag
CCN(CC)c1ccc(C(NC(=O)C(C)C)c2cc(Cl)c3cccnc3c2O)cc1 (configuration not stated)	8.2	0.2	1.3	-1.5
NC(=O)c1ccc(N=c2oc3ccc(Br)cc3cc2C(N)=O)cc1	-13.7	-0.1	1.8	-0.5
N#CC1=C(N)Oc2n[nH]c(-c3ccccc3)c2C1c1ccccc1 (configuration not stated)	-1.6	-0.1	-1.2	-0.2
c1ccc(-c2cn3c4c(sc3n2)CCCC4)cc1	3.8	0.3	85.5*	-7.2
Nc1cccc(-c2cccc(C(=O)NCCCN3CCCC3=O)c2)c1	0.1	-0.1	41.4*	0.2
CC(C)S(=O)(=O)N1CC[C@@H]2[C@H](CCCN2C(=O)CCc2cccs2)C1	9.2	0.2	4.7	-0.2
Cc1cccc(NC(=O)C2CCCN(S(=O)(=O)c3ccc4c(c3)oc(=O)n4C)C2)n1 (configuration not stated)	-11.9	0.1	34.2*	-0.2
COc1ccc(S(=O)(=O)N(Cc2ccccc2)c2ccccc2C(=O)NCc2ccncc2)cc1	12.7	0.5	56.1*	0.9
COc1cc(/C=N/NC(=O)c2n[nH]c3c2CCC3)ccc1O	10.2	-0.1	46.7*	1.8
Cc1ccccc1NC(=O)C1C2C=CC(C3CC23)C1C(=O)O (configuration not stated)	17.4	0.1	-7.0	-0.4
CC(=O)CCc1ccc(OCCN2CCN(C)CC2)cc1	0.5	0.0	-8.2	0.5
CCN(CC)CCn1c2ccccc2c2nc3ccccc3nc21	1.8	0.4	76.0*	-1.0
Cc1csc(NC(=O)c2sc3nc4c(c(C(F)(F)F)c3c2N)CCCC4)n1	11.8	0.1	65.0*	1.0
COc1ccccc1C(=O)NNC(=O)c1cccc(O)c1	0.3	0.0	79.2*	-2.5
CCNC(=S)Nc1n[nH]c2nc(Cl)cc(C)c12	11.5	0.5	-7.0	2.7
COc1ccc(Br)cc1C1CC(=O)NC2=C1C(=O)CCC2 (configuration not stated)	9.9	-0.5	47.0*	-1.0
CC(=O)Nc1ccc(N2CCCCC2)c(C(=O)Nc2cccc(C)c2)c1	11.9	0.2	3.7	-0.5
CCOC(=O)N1CCc2c(sc(NC(=O)c3cccc(Br)c3)c2C#N)C1	-13.3	-0.1	41.5*	-0.5
Cc1ccc(C(=O)c2cc([N+](=O)[O-])ccc2N2CCN(C)CC2)cc1	18.1	0.2	50.8*	0.2
N#Cc1cc(-c2ccnc(Nc3ccc(N4CCNCC4)cc3)n2)cc(N2CCOCC2)c1	-3.3	-0.7	31.9*	-0.2
COC(=O)c1c(NC(=O)c2ccc(S(=O)(=O)N(CC(C)C)CC(C)C)cc2)sc2c1CCN(C(C)=O)C2	-2.9	-0.1	-1.4	0.4
O=C1CC(c2ccccc2)CC2=C1C(c1ccccc1[N+](=O)[O-])Nc1ccccc1N2 (configuration not stated)	5.1	0.0	-4.9	0.2
Cc1c(C(=O)C(=O)N2CCC(C)CC2)c2ccccc2n1C	2.5	-0.1	-7.8	0.2
CCOC(=O)C1=C(N)Oc2cc(C)n(Cc3ccccc3)c(=O)c2C1c1ccccc1F (configuration not stated)	12.6	0.1	6.0	-1.9
CCN(CC)C(=O)C1CN(CCS(=O)(=O)c2ccccc2)CCN1C(=O)c1ccco1 (configuration not stated)	3.4	-0.2	-9.1	-1.6
SMILES	MITF primary	FBW7 act	TEAD-YAP block	GPR151 ag
Fc1cccc(Nc2nc(NCC3CCCO3)c3ccccc3n2)c1 (configuration not stated)	-20.9	0.1	44.6*	4.6
CC(=O)N(C1=C(N2CCN(C)CC2)C(=O)c2ccccc2C1=O)c1cccc(F)c1	-2.2	-0.1	88.3*	-1.5
OCCNc1ccnc(Nc2ccccn2)n1	9.2	0.0	-9.5	-1.4
CCCNc1nc(-c2ccc(OC)cc2)nc2c1ncn2-c1ccccc1	9.3	0.4	-3.4	-0.2
CSc1nc2sccn2c(=O)c1C(=O)NCC(F)(F)F	20.2	0.1	4.0	-0.6
O=C1CCCN1CCCNc1nc(NCCCN2CCCC2=O)c2ncn(-c3ccccc3)c2n1	-8.4	-0.1	-2.2	-0.8
COc1ccc(NC(=O)C(Cc2c[nH]c3ccccc23)NC(=O)c2ccccc2)cc1 (configuration not stated)	5.2	-0.1	61.7*	-0.2
CCOc1cc(C(Nc2cccnc2)c2ccc3cccnc3c2O)ccc1O (configuration not stated)	4.7	-0.1	-2.3	2.3
COc1ccc(CC(=O)NCCn2c(C)cc3ccccc32)cc1	11.5	0.0	9.7	1.2
COc1ccc(S(=O)(=O)Nc2ccc(OC)c(OC)c2)cc1Cl	-1.8	-0.3	37.8*	1.8
CCCc1oc2ccc(NS(=O)(=O)c3ccc(C)cc3)cc2c1C(=O)OCC	17.4	0.1	57.1*	0.3
COc1ccc(C(=O)N/N=C\c2ccc(Br)cc2)cc1OC	-0.8	-0.2	40.2*	-0.9
